Most compounds without a hit are left out; they make up all but 12% or so of the library.
BAZ2B inh – blocks human BAZ2B; AlphaScreen BAZ2B-H3K14Ac peptide displacement; Potency, µM (highest dose often 114 µM), hits mostly inhibitors; hit rate 4.4% among 360,000; further: nearly all actives have a fitted effect of over 60% in size
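Compounds, titrated to a top concentration of 110 uM, were incubated 30 min at room temperature with preformed BAZ2B/acetyl-K14 H3 peptide complex (50 nM each). Proximity signal was measured by AlphaScreen after 20 min with beads.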
HP1b chromo inh – inhibitors of HP1-beta chromodomain binding to methylated histone tails; AlphaScreen HP1-beta / biotin-H3K9me3 peptide binding; Potency, µM (titrated, usually from 114 µM), actives largely listed as inhibitors; AID 540317; P83916; hit rate 0.56% among 390,000; further: nearly all actives have a fitted effect of over 70% in size
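HP1-beta protein (50 nM final) preincubated 30 min at room temperature with biotinylated H3(1-18)K9me3 peptide (50 nM) in PBS pH 7.4, 0.01% Tween-20, then compound added for 30 min. AlphaScreen streptavidin donor/nickel chelate acceptor beads (10 ug/mL final), 30 min dark, luminescence read.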
G9a inh – inhibitors of human histone lysine methyltransferase G9a. hit rate 8.8% among 350,000. Q96KQ7. Potency, µM (titrated, usually from 102 µM), usual class: inhibitors. G9a H3K9 monomethylation, AlphaScreen, 2 h; further: nearly all actives have a fitted effect of over 75% in size
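Signal arises when biotinylated H3K9 peptide, once monomethylated, bridges streptavidin donor and antibody-captured acceptor beads. Enzyme at 20 nM was preincubated 15 min with test compounds; peptide 500 nM and SAM 20 uM then reacted for 2 h.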
L3MBTL1 block – blocks human L3MBTL1. Q9Y468. AlphaScreen L3MBTL1–H3K9me1 peptide binding. Potency, µM (titrated, usually from 57.1 µM), usual class: inhibitors. hit rate 0.66% among 230,000; further: nearly all actives have a fitted effect of over 60% in size
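AlphaScreen assay: L3MBTL1 (50 nM final) was preincubated 30 min at room temperature with biotinylated H3(1-15)K9me1 peptide (75 nM final), then 30 min with library compounds; streptavidin donor and nickel chelate acceptor beads (10 ug/mL final) added, 30 min dark.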
JMJD2A Tudor – blocks the human JMJD2A Tudor domain; AID 504339; hit rate 4.4% among 390,000; AlphaScreen JMJD2A-Tudor / H3K4me3 peptide binding; Potency, µM (titrated, usually from 114 µM), usual class: inhibitors; further: nearly all actives have a fitted effect of over 50% in size
Sfp inh – Sfp phosphopantetheinyl transferase inhibition; Q9F4F7; hit rate 3.5% among 310,000; Biochemical Sfp PPTase activity, qHTS; Potency, µM, hits mostly inhibitors;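 further: the enzyme is Sfp with the accession as filed and its product quenches rhodamine fluorescence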
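Buffer: 50 mM Hepes-Na pH 7.6, 10 mM MgCl2, 0.01% Nonidet P-40, 0.01% BSA. Enzyme 15 nM, pre-exposed to compound 15 min; substrates then added and fluorescence change tracked over 30 min.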
Large screens that a line does not name were inactive. The call rests on the fitted dose curve; in most records, active means well fitted curve in the direction sought with a large enough effect; inconclusive means small, poorly fitted or top-dose-only effect, or another doubt; inactive means no such curve, though single readings can be large; an effect the other way counts as inactive or inconclusive.

CCOC(=O)C(CC)Sc1nc2c(c(=O)[nH]c(=O)n2C)n1C/C=C(/C)Cl (stereo not given)	G9a inh inconclusive, JMJD2A Tudor 18µM, Sfp inh 14µM
CC1CCCCN1S(=O)(=O)c1cccc2cccnc12 (stereo not given)	G9a inh 32µM
NS(=O)(=O)c1ccc(NC(=O)C2Cc3ccccc3CN2C(=O)c2ccco2)cc1 (stereo not given)	BAZ2B inh 50µM, HP1b chromo inh inconclusive, G9a inh 50µM, JMJD2A Tudor 40µM (no result: L3MBTL1 block)
N#CC1=C(N)Oc2cc(O)ccc2C1c1cccnc1 (stereo not given)	none
COc1ccccc1NC(=O)Cn1nnc(-c2ccccc2NC(=O)c2cccs2)n1	Sfp inh 50µM
O=C(NCc1ccccc1F)C12CC3CC(CC(C3)C1)C2	none (no result: BAZ2B inh, G9a inh, L3MBTL1 block, Sfp inh)
COCC(C)Nc1nc(C)c(C(C)=O)s1 (stereo not given)	BAZ2B inh inconclusive, G9a inh 45µM (no result: L3MBTL1 block)
O=C(Nc1ccc(S(=O)(=O)N2CCOCC2)cc1)c1ccc(=O)[nH]c1	none
CC(C)(C)OC(=O)N1CCC(c2c(C(=O)N3CCCCC3)cnn2-c2ccccc2Cl)CC1	none (no result: L3MBTL1 block, Sfp inh)
COc1ccc(NC(=O)c2cc(=O)c3ccccc3o2)cc1Cl	G9a inh 56µM
Cc1ccccc1S(=O)(=O)N1CCN(S(=O)(=O)c2ccc3c(c2)OCCO3)CC1	none (no result: BAZ2B inh, HP1b chromo inh, G9a inh, L3MBTL1 block, Sfp inh)
CCOC(=O)c1[nH]c2cc(OC)c(OC)cc2c1NC(=O)CN1CCN(C)CC1	G9a inh inconclusive (no result: HP1b chromo inh, L3MBTL1 block, JMJD2A Tudor)
Cc1ccc(-c2nc3c(C)cccn3c2Nc2ccccc2C)s1	BAZ2B inh 16µM, HP1b chromo inh inconclusive, G9a inh 14µM, JMJD2A Tudor 45µM (no result: L3MBTL1 block, Sfp inh)
O=[N+]([O-])c1cc(-c2nc(-c3ccccc3)no2)ccc1NC1CCCCC1	BAZ2B inh inconclusive, G9a inh inconclusive (no result: L3MBTL1 block, Sfp inh)
N=c1c2c(ncn1-c1ccccc1)Oc1ccc3ccccc3c1C2c1ccc2c(c1)OCO2 (stereo not given)	JMJD2A Tudor 45µM (no result: BAZ2B inh, HP1b chromo inh, G9a inh, L3MBTL1 block, Sfp inh)
COc1ccccc1CNC(=O)CSC(=S)N1CCCC1	G9a inh 11µM (no result: Sfp inh)
COc1ccc(C(c2nnnn2Cc2ccccc2)N2CCN(c3nc4ccccc4s3)CC2)cc1 (stereo not given)	G9a inh inconclusive
COc1ccc(N2CCN(C(=O)C3CCN(S(=O)(=O)c4cccc5nonc45)CC3)CC2)cc1	BAZ2B inh 79µM, G9a inh inconclusive (no result: L3MBTL1 block, Sfp inh)
Cc1nc(SCC(=O)c2ccccc2)c(C#N)c(-c2ccco2)c1C(=O)NCc1ccco1	G9a inh inconclusive, L3MBTL1 block inconclusive, Sfp inh 22µM
CCn1ccnc1[C@@H]1C[C@H]2CN(Cc3cccc(Cl)c3)C(=O)[C@]23CCCN13	none
COc1ccc(NS(=O)(=O)c2cc(OC)ccc2NC(=O)c2cc(C)oc2C)cc1	G9a inh 79µM, JMJD2A Tudor inconclusive
Cc1ccc2c(c1)c1c3n2CCN(CC(O)CNC(C)C)C3CCC1 (stereo not given)	BAZ2B inh inconclusive, G9a inh inconclusive, JMJD2A Tudor inconclusive
CC(C)N(C(=O)CSc1nnc(NC(=O)c2cccs2)s1)C(C)C	none
COc1ccccc1NC(=O)c1nc(S(=O)(=O)Cc2ccccc2)ncc1Cl	G9a inh 18µM (no result: L3MBTL1 block)
COC(=O)c1ccc(NC(=O)c2nc(S(=O)(=O)Cc3cccc(C)c3)ncc2Cl)cc1	Sfp inh inconclusive (no result: L3MBTL1 block)
Cn1c(=O)c(NC2CCCCC2)c2c3c(cccc31)C(=O)c1ccccc1-2	none (no result: G9a inh)
NCCN1CCN(S(=O)(=O)c2ccc([N+](=O)[O-])cc2)C=C1c1ccc(Cl)cc1	BAZ2B inh 56.2µM, JMJD2A Tudor inconclusive (no result: Sfp inh)
CCN1C(=O)c2ccccc2S(=O)(=O)c2ccc(C(=O)NCc3ccccc3OC)cc21	none (no result: L3MBTL1 block, Sfp inh)
C=CC[n+]1c(/C=C/c2ccc(OC(C)=O)c(OC)c2)ccc2ccccc21	G9a inh 79µM (no result: L3MBTL1 block)
NC(=S)N/N=C/c1c[nH]c2ccccc12	BAZ2B inh inconclusive, JMJD2A Tudor inconclusive, Sfp inh 79µM (no result: G9a inh, L3MBTL1 block)
Cn1c(=O)n(C)c2cc(NS(=O)(=O)c3ccc(F)cc3)c(NCc3ccccc3)cc21	G9a inh 11µM, JMJD2A Tudor inconclusive (no result: L3MBTL1 block, Sfp inh)

Compound activity deposited in PubChem BioAssay by National Center for Advancing Translational Sciences (NCATS).
